From PubChem BioAssay (Tox21)
Inconclusive results are not listed. Entries that show only a call come without a potency. Calls of active or inactive are those of the source. Unless noted, calls come from the whole dose curve; as a rule, active = well fitted curve in the direction sought with a large enough effect in the repeat runs; inconclusive = weak or mixed curves; inactive = no such curve, though single readings can be large; an effect the other way counts as inactive or inconclusive.

Key:
[1] = qHTS assay to identify aromatase inhibitors - cell viability counter screen (AID 743084);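 note: cells stimulated with testosterone during compound exposure; nearly all actives have a fitted effect of over 55% in size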
[2] = target: Aryl hydrocarbon receptor (Homo sapiens) (UniProt P35869); experiment: qHTS assay to identify small molecule that activate the aryl hydrocarbon receptor (AhR) signaling pathway (AID 743085);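 note: HG2L7.5c1 human HepG2 liver cells with stably integrated DRE-driven firefly reporter; series mostly up to about 70 µM; nearly all actives have a fitted effect of over 15% in size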
How it was run: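 AhR agonist activity is inferred from enhanced light output of a DRE-controlled firefly luciferase reporter in HepG2 cells, measured with ONE-Glo following 24 h treatment at 37C.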

[3] = qHTS assay to identify small molecule that activate the aryl hydrocarbon receptor (AhR) signaling pathway - cell viability counter screen (AID 743086);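 note: HepG2 liver cells carrying the AhR DRE luciferase reporter; series mostly up to about 70 µM; nearly all actives have a fitted effect of over 45% in size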
How it was run: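 HepG2-AhR-luc (HG2L7.5c1) cells, 4000/well, treated 24 h at 37 C with compound; viability measured as CellTiter-Fluor fluorescence after 30 min in the same wells as the luciferase read.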

[4] = target: Peroxisome proliferator-activated receptor gamma (Homo sapiens) (UniProt P37231); experiment: qHTS assay to identify small molecule agonists of the peroxisome proliferator-activated receptor gamma (PPARg) signaling pathway (AID 743094; active = well fitted activation curve with a large enough effect in the signal ratio in the repeat runs, not every such curve was filed as active; the % refers to the signal ratio)
How it was run: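 GeneBLAzer PPARg UAS-bla HEK293H cells carrying a stably integrated beta-lactamase reporter were pre-incubated 5 h at 37C, then exposed to compounds in DMSO for 17 h at 37C; LiveBLAzer B/G FRET substrate was added for 1 h at room temperature and fluorescence read.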

[5] = target: Peroxisome proliferator-activated receptor gamma (Homo sapiens) (UniProt P37231); experiment: qHTS assay to identify small molecule antagonists of the peroxisome proliferator-activated receptor gamma (PPARg) signaling pathway (AID 743191; calls by dose curve; note: series mostly up to about 63 µM; nearly all actives have a fitted effect of over 30% in size)
How it was run: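 GeneBLAzer PPARg UAS-bla HEK293H cells, 5 h post-plating, exposed to compounds 17 h at 37C. LiveBLAzer B/G FRET substrate added for 1 h at room temperature; beta-lactamase reporter read by fluorescence intensity.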

[6] = qHTS assay to identify small molecule antagonists of the peroxisome proliferator-activated receptor gamma (PPARg) signaling pathway - cell viability counter screen (AID 743194); note: nearly all actives have a fitted effect of over 55% in size
How it was run: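 Cytotoxicity counter screen in PPARg-bla HEK293H cells, same wells as reporter assay. Compounds plus 50 nM rosiglitazone (final) for 17 h at 37 C, then viability read by CellTiter-Glo luminescence.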

[7] = qHTS assay for small molecule agonists of the antioxidant response element (ARE) signaling pathway - cell viability counter screen (AID 743203; calls by dose curve; note: nearly all actives have a fitted effect of over 55% in size)
How it was run: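 CellSensor ARE-bla HepG2 cells, 2,000 per well, rested 5 hrs at 37C/5% CO2, then exposed to compound in DMSO for 16 hrs; viability read as CellTiter-Glo luminescence after 30 min at room temperature, in the reporter wells.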

[8] = qHTS assay for small molecule activators of the heat shock response signaling pathway - cell viability counter screen (AID 743209); note: nearly all actives have a fitted effect of over 50% in size
How it was run: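 CellSensor HSE-bla HeLa cells, plated overnight at 37 C/5% CO2, were exposed to compounds in DMSO for 5 h at 37 C. Viability was then read in the same wells by CellTiter-Glo luminescence after 30 min at room temperature.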

[9] = qHTS assay for small molecule activators of the heat shock response signaling pathway (AID 743210; active = well fitted activation curve with a large enough effect in the signal ratio in the repeat runs, with a control signal flat, not every such curve was filed as active; the % refers to the signal ratio; note: series mostly up to about 63 µM)
How it was run: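 HSE-bla HeLa cells (beta-lactamase reporter under heat shock response elements), plated overnight, then exposed to compounds 5 h at 37 C; LiveBLAzer B/G FRET substrate added, 2.5 h at room temperature, fluorescence intensity read.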

[10] = qHTS assay to identify small molecule agonists of the peroxisome proliferator-activated receptor delta (PPARd) signaling pathway - cell viability counter screen (AID 743211); note: nearly all actives have a fitted effect of over 55% in size
How it was run: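 qHTS cell viability: PPARd-bla HEK293H; 17 h cpd, 37C; CellTiter-Glo, luminescence at 30 min RT.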

[11] = target: Peroxisome proliferator-activated receptor delta (Homo sapiens) (UniProt Q03181); experiment: qHTS assay to identify small molecule agonists of the peroxisome proliferator-activated receptor delta (PPARd) signaling pathway (AID 743212; calls by dose curve)
How it was run: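 GeneBLAzer UAS-bla HEK293H cells carrying a PPARδ construct were exposed to compounds at 37 °C. Beta-lactamase activity was read by FRET fluorescence after 2 h at room temperature with LiveBLAzer B/G substrate.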

[12] = qHTS assay to identify small molecule antagonists of the peroxisome proliferator-activated receptor delta (PPARd) signaling pathway - cell viability counter screen (AID 743213); note: nearly all actives have a fitted effect of over 50% in size; note: potency is the fitted concentration of half-maximal effect
How it was run: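 PPARd-bla HEK293H cells (3000/well) got compound plus 300 nM L165041 agonist for 17 h at 37 C. Viability in the same wells came from CellTiter-Glo luminescence after 30 min at room temperature.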

[13] = target: Peroxisome proliferator-activated receptor delta (Homo sapiens) (UniProt Q03181); experiment: qHTS assay to identify small molecule antagonists of the peroxisome proliferator-activated receptor delta (PPARd) signaling pathway (AID 743215; active = well fitted inhibition curve with a large enough effect in the signal ratio in the repeat runs, not every such curve was filed as active; the % refers to the signal ratio;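 note: cells stimulated with agonist L165041 at 300 nM final during compound exposure; series mostly up to about 62 µM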)
How it was run: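 PPARd UAS-bla HEK293H cells were pre-incubated 5 h at 37 C, then given test compounds in DMSO plus agonist L165041 (300 nM final). After 17 h at 37 C, beta-lactamase FRET substrate was added; fluorescence read after 2 h at room temperature.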

[14] = target: Bile acid receptor (Homo sapiens) (UniProt Q96RI1); experiment: qHTS assay to identify small molecule antagonists of the farnesoid-X-receptor (FXR) signaling pathway (AID 743217; active = well fitted inhibition curve with a large enough effect in the signal ratio in the repeat runs, not every such curve was filed as active; the % refers to the signal ratio)
How it was run: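 FXR-UAS-bla HEK 293T cells pre-incubated 5 h at 37 °C, then exposed to compounds with chenodeoxycholic acid (50 uM final) for 16 h at 37 °C. Beta-lactamase reporter read by LiveBLAzer B/G FRET substrate fluorescence after 2 h at room temperature.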

[15] = qHTS assay to identify small molecule agonists of the farnesoid-X-receptor (FXR) signaling pathway - cell viability counter screen (AID 743218); note: nearly all actives have a fitted effect of over 45% in size; note: potency is the fitted concentration of half-maximal effect
How it was run: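 FXR-UAS-bla HEK 293T cells, plated 5 h at 37 C, were exposed to compounds for 16 h at 37 C. CellTiter-Glo was then added to the same wells as the bla readout; luminescence read after 30 min at room temperature.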

[16] = target: Bile acid receptor (Homo sapiens) (UniProt Q96RI1); experiment: qHTS assay to identify small molecule agonists of the farnesoid-X-receptor (FXR) signaling pathway (AID 743220; active = well fitted activation curve with a large enough effect in the signal ratio in the repeat runs, not every such curve was filed as active; the % refers to the signal ratio)
How it was run: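 Beta-lactamase reporter under UAS control in GeneBLAzer FXR HEK 293T cells (5000/well) measured with LiveBLAzer FRET substrate after 2 h at room temperature. Compound exposure lasted 16 h at 37C.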

[17] = qHTS assay to identify small molecule antagonists of the farnesoid-X-receptor (FXR) signaling pathway - cell viability counter screen (AID 743221; active = well fitted cell-killing curve with a large enough effect in the repeat runs, not every such curve was filed as active; note: nearly all actives have a fitted effect of over 50% in size)
How it was run: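 After a 5 h settling period, FXR-bla HEK 293T cells receive compound and chenodeoxycholic acid (50 uM final) and incubate 16 h at 37 C; CellTiter-Glo luminescence, read after 30 min at room temperature, reports cell viability.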

[18] = target: Vitamin D3 receptor (Homo sapiens) (UniProt P11473); experiment: qHTS assay to identify small molecule agonists of the vitamin D receptor (VDR) signaling pathway (AID 743222; calls by dose curve)
How it was run: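 VDR-bla cells were plated 4 h at 37C/5% CO2, then exposed to compounds in DMSO for 16 h. After LiveBLAzer B/G FRET substrate addition and 2 h at room temperature, beta-lactamase reporter fluorescence was read.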

[19] = qHTS assay for small molecule agonists of the antioxidant response element (ARE) signaling pathway (AID 743202; active = well fitted activation curve with a large enough effect in the signal ratio in the repeat runs, not every such curve was filed as active; the % refers to the signal ratio)
How it was run: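 ARE-bla HepG2 cells (beta-lactamase reporter under the antioxidant response element), plated 5 hours, then exposed to compounds 16 hours at 37 C. LiveBLAzer B/G FRET substrate added for 2 hours at room temperature; fluorescence intensity read.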

[20] = target: Vitamin D3 receptor (Homo sapiens) (UniProt P11473); experiment: qHTS assay to identify small molecule antagonists of the vitamin D receptor (VDR) signaling pathway (AID 743223; active = well fitted inhibition curve with a large enough effect in the signal ratio in the repeat runs, not every such curve was filed as active; the % refers to the signal ratio)
How it was run: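 Reporter line VDR-bla; stimulus 1alpha,25-(OH)2 vitamin D3, 3 nM final; compound co-addition, 16 h 37C/5% CO2; LiveBLAzer B/G substrate 2 h RT; fluorescence intensity.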

Sequence of Peroxisome proliferator-activated receptor delta (Homo sapiens) (Q03181 whole entry, looked up): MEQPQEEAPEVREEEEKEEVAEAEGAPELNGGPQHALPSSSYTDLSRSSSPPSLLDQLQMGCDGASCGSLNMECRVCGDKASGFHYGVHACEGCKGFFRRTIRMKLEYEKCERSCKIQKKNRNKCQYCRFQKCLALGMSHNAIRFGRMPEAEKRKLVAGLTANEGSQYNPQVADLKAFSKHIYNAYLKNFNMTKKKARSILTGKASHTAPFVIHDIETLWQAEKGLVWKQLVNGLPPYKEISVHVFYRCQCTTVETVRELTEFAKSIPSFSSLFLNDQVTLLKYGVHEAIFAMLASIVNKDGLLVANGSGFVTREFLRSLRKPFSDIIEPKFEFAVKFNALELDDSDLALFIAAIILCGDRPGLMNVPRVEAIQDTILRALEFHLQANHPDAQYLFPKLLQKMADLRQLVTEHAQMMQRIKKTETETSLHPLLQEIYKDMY
Sequence of Peroxisome proliferator-activated receptor gamma (Homo sapiens) (P37231 whole entry, looked up): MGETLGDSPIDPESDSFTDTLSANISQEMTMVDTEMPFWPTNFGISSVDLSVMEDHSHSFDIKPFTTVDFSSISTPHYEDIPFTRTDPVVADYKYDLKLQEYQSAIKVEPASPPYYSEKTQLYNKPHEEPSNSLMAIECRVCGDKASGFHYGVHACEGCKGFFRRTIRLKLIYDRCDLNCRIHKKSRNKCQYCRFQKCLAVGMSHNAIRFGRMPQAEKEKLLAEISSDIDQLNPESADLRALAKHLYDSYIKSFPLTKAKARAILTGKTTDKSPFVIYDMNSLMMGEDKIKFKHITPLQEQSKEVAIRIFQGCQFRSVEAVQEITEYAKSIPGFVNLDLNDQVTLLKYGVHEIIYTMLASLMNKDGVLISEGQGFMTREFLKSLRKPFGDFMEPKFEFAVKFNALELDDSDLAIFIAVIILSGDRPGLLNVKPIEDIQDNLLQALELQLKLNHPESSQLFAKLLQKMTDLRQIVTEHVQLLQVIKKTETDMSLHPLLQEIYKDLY
Sequence of Vitamin D3 receptor (Homo sapiens) (P11473 whole entry, looked up): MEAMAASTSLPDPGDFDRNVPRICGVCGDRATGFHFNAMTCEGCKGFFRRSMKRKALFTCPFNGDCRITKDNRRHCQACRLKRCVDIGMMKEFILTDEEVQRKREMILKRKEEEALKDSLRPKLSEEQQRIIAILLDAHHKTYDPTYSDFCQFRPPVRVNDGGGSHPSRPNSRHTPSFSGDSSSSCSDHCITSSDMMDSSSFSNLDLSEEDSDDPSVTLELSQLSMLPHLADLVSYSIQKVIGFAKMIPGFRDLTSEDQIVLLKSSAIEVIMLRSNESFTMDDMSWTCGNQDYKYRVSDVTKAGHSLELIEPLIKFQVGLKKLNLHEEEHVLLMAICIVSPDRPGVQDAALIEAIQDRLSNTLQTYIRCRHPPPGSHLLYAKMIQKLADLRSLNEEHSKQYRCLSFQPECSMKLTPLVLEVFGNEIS
Sequence of Aryl hydrocarbon receptor (Homo sapiens) (P35869 whole entry, looked up): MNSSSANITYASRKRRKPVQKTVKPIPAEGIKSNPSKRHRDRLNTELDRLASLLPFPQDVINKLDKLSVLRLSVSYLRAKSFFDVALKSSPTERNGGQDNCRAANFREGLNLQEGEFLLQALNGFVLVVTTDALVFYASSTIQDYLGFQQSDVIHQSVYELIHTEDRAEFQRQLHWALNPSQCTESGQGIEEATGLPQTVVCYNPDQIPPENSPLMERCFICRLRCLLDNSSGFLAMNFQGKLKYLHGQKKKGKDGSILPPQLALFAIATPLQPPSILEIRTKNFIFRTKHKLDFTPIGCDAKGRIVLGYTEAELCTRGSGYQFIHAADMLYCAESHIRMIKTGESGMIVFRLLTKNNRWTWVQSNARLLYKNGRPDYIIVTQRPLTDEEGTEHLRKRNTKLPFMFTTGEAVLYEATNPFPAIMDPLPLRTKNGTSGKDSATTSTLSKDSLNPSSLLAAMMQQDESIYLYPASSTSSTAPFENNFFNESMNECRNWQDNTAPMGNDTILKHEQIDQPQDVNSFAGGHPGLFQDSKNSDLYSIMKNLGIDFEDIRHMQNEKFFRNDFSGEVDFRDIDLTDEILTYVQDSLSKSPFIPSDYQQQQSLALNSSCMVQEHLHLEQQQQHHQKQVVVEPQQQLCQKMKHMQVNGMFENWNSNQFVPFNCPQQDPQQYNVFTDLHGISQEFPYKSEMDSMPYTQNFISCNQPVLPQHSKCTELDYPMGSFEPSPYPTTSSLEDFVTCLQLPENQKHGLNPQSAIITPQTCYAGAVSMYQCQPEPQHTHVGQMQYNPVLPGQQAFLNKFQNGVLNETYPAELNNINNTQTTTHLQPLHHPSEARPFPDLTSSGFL
Sequence of Bile acid receptor (Homo sapiens) (Q96RI1 whole entry, looked up): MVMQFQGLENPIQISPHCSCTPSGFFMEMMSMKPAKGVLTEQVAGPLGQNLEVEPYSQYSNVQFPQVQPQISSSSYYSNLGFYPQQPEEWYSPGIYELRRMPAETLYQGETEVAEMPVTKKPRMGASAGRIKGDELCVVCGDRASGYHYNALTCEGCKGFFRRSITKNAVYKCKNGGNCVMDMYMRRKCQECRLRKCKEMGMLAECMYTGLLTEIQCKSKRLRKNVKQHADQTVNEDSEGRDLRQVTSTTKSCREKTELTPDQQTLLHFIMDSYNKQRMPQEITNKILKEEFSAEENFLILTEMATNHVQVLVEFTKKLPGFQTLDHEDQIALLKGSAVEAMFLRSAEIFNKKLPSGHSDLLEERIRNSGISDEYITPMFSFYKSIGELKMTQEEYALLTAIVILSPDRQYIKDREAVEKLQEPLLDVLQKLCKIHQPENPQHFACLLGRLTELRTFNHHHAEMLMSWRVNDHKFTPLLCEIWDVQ

| Compound | Potency [1] | Potency [2] | Potency [3] | Potency [4] | Potency [5] | Potency [6] | Potency [7] | outcome [8] | outcome [9] | Potency [10] | Potency [11] | Potency [12] | outcome [13] | outcome [14] | Potency [15] | outcome [16] | Potency [17] | outcome [18] | Potency [19] | outcome [20] |
| --- | --- | --- | --- | --- | --- | --- | --- | --- | --- | --- | --- | --- | --- | --- | --- | --- | --- | --- | --- | --- |
| NC(=O)c1cc[n+](CC2=C(C(=O)[O-])N3C(=O)[C@@H](NC(=O)Cc4cccs4)[C@H]3SC2)cc1 | inactive | inactive | inactive | inactive | inactive | inactive | inactive | inactive | inactive | inactive | inactive | inactive | inactive | inactive | inactive | inactive | inactive | inactive |  |  |
| OCCOc1cccc(OCCO)c1 | inactive | inactive | inactive | inactive | inactive | inactive | inactive | inactive |  |  | inactive | inactive | inactive |  | inactive |  | inactive | inactive | inactive |  |
| CCCCCCCCCCCCCCCCC(=O)O | inactive | inactive | inactive | inactive | inactive | inactive | inactive |  | inactive | inactive | inactive | inactive | inactive | inactive | inactive | inactive | inactive | inactive | inactive |  |
| C=CC(=O)OCCCCCCCCCC | inactive | inactive | inactive | inactive | inactive | inactive | inactive |  | inactive | inactive |  | inactive |  |  | inactive |  | inactive | inactive | inactive | inactive |
| CCCCCCCCCCCCSC#N | inactive | inactive | inactive | inactive | inactive | inactive | inactive | inactive |  | inactive | inactive | inactive | inactive |  | inactive |  | inactive | inactive | inactive | inactive |
| CCCN(C1CCN(C(=O)C2CCNCC2)CC1)[C@@H]1CCc2ccc(OC)cc2C1 | inactive | inactive | inactive | inactive | inactive | inactive |  | inactive | inactive |  | inactive | inactive | inactive |  |  |  | inactive | inactive |  | inactive |
| CCCCOC(=O)CC#N | inactive | inactive | inactive | inactive | inactive | inactive | inactive |  |  | inactive |  | 57.6 µM (active) |  |  | inactive |  | inactive | inactive |  |  |
| O=C1CCCN1CCO | inactive | inactive | inactive | inactive | inactive | inactive | inactive | inactive |  | inactive |  | inactive | inactive |  |  |  |  | inactive |  |  |
| N#C[C@@H]1CC(F)(F)CN1C(=O)CNC1CC2CCC(C1)N2c1ncccn1 (stereo partly drawn) | inactive | inactive | inactive | inactive | inactive | inactive | inactive | inactive |  | inactive | inactive | inactive |  | inactive | inactive | inactive | inactive |  | inactive |  |
| Cc1ccccc1CCO | inactive | inactive | inactive | inactive | inactive | inactive | inactive |  | inactive |  | inactive | inactive | inactive | inactive |  | inactive |  | inactive | inactive | inactive |
| CCCCCCOC(=O)c1ccccc1 | inactive | inactive | inactive | inactive | inactive | inactive | inactive | inactive | inactive | inactive | inactive | inactive |  | inactive | 30.9 µM (active) |  | inactive | inactive |  | inactive |
| CC(Cc1ccccc1)(NC(=O)CN)c1ccccc1 (stereo not drawn) | inactive | inactive | inactive | inactive | inactive | inactive | inactive | inactive | inactive | inactive | inactive |  | inactive |  | inactive | inactive | inactive | inactive |  | inactive |
| CC(COc1ccccc1)NC(C)C(O)c1ccc(O)cc1 (stereo not drawn) | inactive | inactive | inactive | inactive | inactive | inactive | inactive | inactive |  | inactive | inactive |  | inactive |  | inactive | inactive | inactive | inactive | inactive |  |
| O=C(c1ccc(Cl)cc1)c1ccc(Cl)cc1 | inactive | inactive | inactive | inactive | inactive | inactive | inactive | inactive |  |  | inactive | inactive |  |  | inactive |  | inactive | inactive | inactive | inactive |
